# Screening data deposited in PubChem by several laboratories.
# The entries come from a sample that favours hits as a whole.
# GluA2 TARP mod: GluA2-stargazin AMPA receptor complex modulation; O88602+P19491; HEK293 GluA2+stargazin, membrane potential dye (FDSS), glutamate EC50; hits were called plate by plate, in both directions; calls only at 30 µM; 40,000 tested, 3.5% active;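 active = any of four per-well response measures lying three or more SD from its plate-wide compound average, in either direction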
# GIRK2 activator: Activates human GIRK2-containing potassium channels; HEK293 GIRK2/NPY4 cells, thallium flux fluorescence; AID 1259324; 34,000 tested, under 10 active; P48051; activation (% efficacy), % for hits at 37.5 µM;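 active = primary screen hit, no activity in plain HEK293 cells, and in GIRK2-only cells above 5% efficacy rising with concentration; inactive = the rest, including fluorescent compounds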;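 note: efficacy is normalized control-subtracted fluorescence 15 s after thallium addition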
# Target sequence (P48051 whole entry, looked up): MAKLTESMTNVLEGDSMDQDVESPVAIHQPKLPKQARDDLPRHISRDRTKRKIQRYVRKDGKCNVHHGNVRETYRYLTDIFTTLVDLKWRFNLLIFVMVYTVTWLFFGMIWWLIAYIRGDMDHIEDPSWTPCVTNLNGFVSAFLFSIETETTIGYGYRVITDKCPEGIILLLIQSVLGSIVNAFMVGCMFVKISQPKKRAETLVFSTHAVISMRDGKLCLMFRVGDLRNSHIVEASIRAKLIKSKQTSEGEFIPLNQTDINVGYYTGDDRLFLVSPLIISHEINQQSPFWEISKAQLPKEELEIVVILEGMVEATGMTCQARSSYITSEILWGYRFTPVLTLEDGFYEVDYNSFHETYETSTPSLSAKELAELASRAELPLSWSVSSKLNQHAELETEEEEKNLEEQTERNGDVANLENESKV
# Active calls of the source: *; i = inactive; . = not tested or not shown; + = active, no number.
SMILES,GluA2 TARP mod,GIRK2 activator
CC(=O)Nc1ccc(NC(=O)CSc2ccc(S(=O)(=O)C(F)(F)F)cc2[N+](=O)[O-])cc1,i,.
COc1ccc(S(=O)(=O)N2CCN(c3ccc(Nc4ccccn4)nn3)CC2)cc1,i,i
CCCS(=O)(=O)N1CCCc2cc(NS(=O)(=O)c3cc(C)c(C)cc3OC)ccc21,i,.
O=C(Cc1cc(-c2ccc3c(c2)OCO3)on1)NCc1cccs1,i,i
COc1cc(C(=O)Nc2c(C(C)C)cccc2C(C)C)cc(OC)c1OC,+,i
Cc1c(C)n2c3c(=O)n(Cc4cccc(Cl)c4)c(=O)n(C)c3nc2n1CCN(C)C,+,i
COc1cc(OC)cc(C(=O)NCC2CCN(Cc3ccccc3)CC2)c1,i,.
Cc1cc(NC(=O)/C=C/c2ccccc2)on1,.,i
CCOc1ccccc1C(=O)Nc1cccc(N2CCCS2(=O)=O)c1,i,.
COc1ccc(C2NC(=O)NC(C)=C2C(=O)Nc2ccccc2F)c(OC)c1 (centres undefined),i,.
COc1cc(/C=C/C(=O)Nc2nncs2)cc(OC)c1OC,+,i
COc1ccc(C2(CNC(=O)C3CCN(S(C)(=O)=O)CC3)CCCC2)cc1,+,i
CC(C)CS(=O)(=O)NCC(c1ccsc1)N1CCCC1 (centres undefined),i,i
COc1ccc(NC(=O)CCc2csc(NS(=O)(=O)c3ccccc3)n2)cc1OC,i,i
COc1ccc(NS(=O)(=O)c2c(C)cc(C)c(N(C)S(C)(=O)=O)c2C)cc1,+,i
COc1ccc(S(=O)(=O)CC(=O)Nc2cccc(Br)c2)cc1,+,i
O=C(NNC(=O)c1ccc(=O)n(Cc2ccccc2)c1)c1ccc(Cl)cc1,i,i
CCc1nnc(NS(=O)(=O)c2ccc(NC(=O)C3COc4ccccc4O3)cc2)s1 (centres undefined),i,.
COc1ccc(-c2c(C)oc3cc(OC(=O)c4cc(OC)c(OC)c(OC)c4)ccc3c2=O)cc1,i,.
Cc1ccc(-c2nnc(CN3CCN(Cc4ccccc4)CC3)o2)cc1,i,i
CC(C)(C)N1CC(c2nc3ccccc3n2Cc2ccc(Cl)cc2)CC1=O (centres undefined),i,.
Cc1ccc(OCCCC(=O)Nc2nccs2)c(C)c1,i,i
O=C(CSCc1ccccc1)N1CCN(c2ncnc3c2nnn3-c2ccccc2)CC1,i,.
O=C(CN1C(=O)c2ccccc2S1(=O)=O)Nc1nc2ccccc2s1,i,i
CC(C)c1cccc(C(C)C)c1NC(=O)c1ccc(O)cc1,i,.
SMILES,GluA2 TARP mod,GIRK2 activator
Cc1cccc(-c2nc3c(c(SCC(=O)N(C)C)n2)CCCC3)c1,i,i
CCCCOC(=O)CCc1nc2ccccc2[nH]c1=O,i,.
Cn1ccnc1N1CCN(C(=O)c2ccc(S(=O)(=O)N3CCOCC3)cc2)CC1,i,i
O=C(NC1CCCCC1)c1ccc(=O)n(Cc2ccc(F)cc2)n1,i,i
NS(=O)(=O)c1ccc(NS(=O)(=O)c2ccc(NC(=O)C3CCCCC3)cc2)cc1,i,i
CCN(C(=O)Cn1cnc2c(-c3ccccc3)csc2c1=O)c1ccccc1,+,i
Cc1c(Cl)cccc1S(=O)(=O)NCC(O)c1ccc(C(F)(F)F)cc1 (centres undefined),+,i
COc1ccc(-n2c(COc3ccc4c(c3)OCO4)nnc2SCC(=O)c2ccccc2)cc1,i,.
COc1ccc(S(=O)(=O)N2CCCCC2CC(=O)NCc2ccc(Cl)cc2)cc1 (centres undefined),i,.
COCC(=O)NCCOc1ccc2nnc(-c3ccc(OC)cc3)n2n1,i,i
CCOC(=O)c1cnc2c(-c3ccccc3)c(C)[nH]n2c1=O,i,i
COc1ccc(Cl)cc1NC(=O)c1cc2c(=O)n3cccc(C)c3nc2n1Cc1ccccc1,i,i
COc1cccc(-c2cc(CC(=O)N3CCc4ccccc4C3)no2)c1,+,i
CC1C(=O)NCCN1C(=O)c1ccc2c(c1)OCO2 (centres undefined),.,i
Cc1ccc(Cl)cc1NC(=O)Cn1c(=O)n(C2CC2)c(=O)c2nscc21,+,i
CNC(=O)c1nsc(C(=O)NCc2ccc(OC)c(OC)c2)c1N,+,i
Cc1cc(-c2nnc(NC(=O)c3ccc(SC(C)C)cc3)o2)nn1C,i,i
COc1ccc(S(=O)(=O)NCCOc2ccc(-c3ccc(F)cc3)nn2)cc1,i,i
O=C(CS(=O)(=O)c1ccc(Cl)s1)Nc1cccc(C(F)(F)F)c1,+,i
O=C(NCc1n[nH]c(=O)c2ccccc12)c1ccc(Br)o1,i,i
O=C(Nc1ccc(F)c([N+](=O)[O-])c1)c1ccc(=O)n(Cc2ccccc2Cl)c1,i,i
COC(=O)c1ccc2c(=O)n(CCC(=O)NCC(C)C)c(=S)[nH]c2c1,i,i
COCC(C)(O)CNC(=O)c1ccc(Cl)cc1 (centres undefined),+,i
COc1ccc(C(=O)Nc2ccc(N3CCCC3=O)c(OC)c2)c(OC)c1,i,i
CCOc1cc(C(=O)N2CCN(c3nccn3C)CC2)cc(OCC)c1OCC,i,i
SMILES,GluA2 TARP mod,GIRK2 activator
COc1ccc(S(=O)(=O)CCC(=O)Nc2nc3c(C)c(Cl)ccc3s2)cc1,i,i
Cn1c(=O)c2c(nc(N3CCN(Cc4ccccc4)CC3)n2CC(O)COc2ccc(Cl)cc2)n(C)c1=O (centres undefined),+,.
O=C1CN(CCc2ccccc2F)C2CS(=O)(=O)CC2N1c1cccc(Cl)c1 (centres undefined),i,i
O=C(NCC(c1ccco1)N1CCOCC1)c1nc2ccccc2s1 (centres undefined),i,i
COc1ccccc1N1CCN(S(=O)(=O)c2ccc(F)c(C(=O)Nc3ccc(Cl)cc3)c2)CC1,+,.
Cc1nc(NCCNC(=O)Nc2ccc(Cl)c(C(F)(F)F)c2)cc(-n2cccn2)n1,+,i
O=S(=O)(NCC(O)c1ccc(C(F)(F)F)cc1)c1ccc(OC(F)(F)F)cc1 (centres undefined),+,.
Cc1ccc(-n2nnnc2CN2CCN(S(=O)(=O)c3c(C)cc(C)cc3C)CC2)cc1,i,i
CS(=O)(=O)Nc1ccc(CC(=O)NCC(F)(F)F)cc1,i,i
Cc1cnc2c(c1SCC(=O)NC1CCCC1)c(=O)n(C)c(=O)n2C,i,i
Cn1c(=O)c2c(nc3n2CC(c2ccc(F)cc2)=NN3CC(N)=O)n(C)c1=O,+,.
Cc1cnc2c(c1SCC(=O)N1CCN(c3ccccc3)CC1)c(=O)n(C)c(=O)n2C,+,i
N#C/C(=C\c1cccs1)c1nc2ccccc2s1,+,.
CCOC(=O)c1ccc(NC(=O)c2ccn(C)n2)cc1,i,i
COc1ccc(-c2ccc(=O)n(CCNC(=O)c3ccc(S(=O)(=O)N(C)C)cc3)n2)cc1,i,.
O=C(Nc1nnc(Cc2cccs2)o1)c1ccccc1,i,i
O=C(/C=C/c1ccccc1)NCC1CCN(Cc2ccsc2)CC1,+,i
CCOCC(=O)NCC1CCN(C(=O)Nc2ccccc2OC)CC1,i,i
Cc1ccc(Cn2cc(C(=O)Nc3ccc(F)cc3F)ccc2=O)cc1,i,i
O=C(C1=COCCO1)N(CCN1CCOCC1)c1nc2c(F)cccc2s1,+,i
COc1ccc(C)c2sc(N(CCN3CCOCC3)C(=O)CCc3ccccc3)nc12,i,.
CCOc1ccc2c(c1)sc(=NC(=O)c1ccc(S(=O)(=O)C(C)C)cc1)n2CCOC,+,i
